Rows were chosen to be rich in hits. Some 1.5% of all compounds tested hit in one or more screens of this group.
Rin1-Abl PPI inh = inhibitors of Rin1-Abl protein binding, primary screen, biochemical, TR-FRET | Tyrosine-protein kinase ABL1 (Homo sapiens) + Ras and Rab interactor 1 (Homo sapiens), … | inhibition, % at 7.35 µM | 0.4% of 360,000 active | AID 588664, 2011; in the data active = inhibition above about 5%, passing the limit was not always enough
HGIII-sPLA2 inh = human group III sPLA2 inhibitors, primary screen, biochemical, QFRET, BODIPY PC-A2 liposome substrate; QFRET BODIPY PC-A2 liposome hydrolysis, fluorescence; inhibition, % at 12.2 µM; 0.56% of 370,000 active; Group 3 secretory phospholipase A2 (Homo sapiens), Q9NZ20; AID 743126, 2013;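 active = inhibition above mean plus 3 SD of compounds lying within the high and low control bounds, cut at about 19% in these data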
Target sequence (Q9NZ20 whole entry, looked up): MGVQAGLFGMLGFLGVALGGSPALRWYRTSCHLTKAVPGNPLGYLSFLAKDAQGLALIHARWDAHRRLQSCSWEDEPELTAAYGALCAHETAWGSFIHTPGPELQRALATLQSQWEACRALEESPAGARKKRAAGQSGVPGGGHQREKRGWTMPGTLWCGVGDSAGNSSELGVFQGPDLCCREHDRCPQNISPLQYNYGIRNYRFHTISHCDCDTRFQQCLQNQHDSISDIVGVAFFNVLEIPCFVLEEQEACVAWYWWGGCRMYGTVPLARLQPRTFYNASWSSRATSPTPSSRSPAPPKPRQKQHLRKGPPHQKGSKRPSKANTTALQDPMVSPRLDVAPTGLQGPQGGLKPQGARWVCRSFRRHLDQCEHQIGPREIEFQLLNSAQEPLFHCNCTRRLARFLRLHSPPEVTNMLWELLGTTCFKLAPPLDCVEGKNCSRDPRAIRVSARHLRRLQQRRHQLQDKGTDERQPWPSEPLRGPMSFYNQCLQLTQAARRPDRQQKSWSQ
AI-2 QS mod = Vibrio harveyi AI-2 quorum sensing modulators, primary screen, JMH597 strain, luminescence/OD600 ratio; Vibrio harveyi JMH597 AI-2 luminescence/OD600 ratio, 9 h; stronger effect = lower value; strain lacks LuxN and CqsS sensors; 0 = neutral-control median; activity change, % at 7.5 µM; 0.4% of 300,000 active; AID 2094, 2009; in the data active = activity change below about -75%, passing the limit was not always enough;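 note: luminescence divided by OD600 gain over 9 h not by final OD600 alone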
ARNT-TACC3 inh = disruptors of ARNT/TACC3 protein interaction, primary screen, biochemical, AlphaScreen, single concentration; AlphaScreen His-ARNT PAS-B/GST-TACC3 binding, luminescence; TACC3 fragment carries E629A point mutation; inhibition, % at 9.99 µM; Transforming acidic coiled-coil-containing protein 3 (Homo sapiens), Q9Y6A5; AID 623870, 2012; 0.66% of 390,000 active;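 active = mean inhibition of replicates at least 50% and at least half of replicates each reaching 50%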
hGIII sPLA2 conf = human group III sPLA2 inhibitors, confirmation, biochemical, QFRET, triplicate; inhibition, % at 12.2 µM; 34% of 2,000 active; shares compounds with HGIII-sPLA2 inh; recombinant hGIII-sPLA2, BODIPY PC-A2 QFRET fluorescence;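 active = mean inhibition across triplicates above the hit cutoff set in the earlier primary screen, cut at about 19% in these data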
BODIPY interf = 535nm fluorescence optical interference, confirmation, artefact control for HGIII-sPLA2 inhibitor project, biochemical, QFRET | shares compounds with HGIII-sPLA2 inh | BODIPY FL product fluorescence interference | inhibition, % at 12.2 µM | AID 743282, 2014 | 8.5% of 2,000 active;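 active = average inhibition above the solvent-only control mean plus 3 SD, cut at about 6% in these data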
535nm interf DR = 535nm fluorescence optical interference, dose response, artefact control for HGIII-sPLA2 inhibitor project, biochemical, QFRET | shares compounds with HGIII-sPLA2 inh | BODIPY FL product fluorescence interference, cell-free | IC50, µM | 240 tested, under 10 active | AID 743455, 2014;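 active = IC50 at or below 10 µM; inactive = IC50 above 10 µM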
Of the large screens only hits and unclear results are named; the others gave an inactive call (follow-up assays come after a bar, where shown).

N#CC1(Nc2cccc(Br)c2)C(=O)Nc2ccccc21 (stereo not drawn)	HGIII-sPLA2 inh 21.9 | hGIII sPLA2 conf inactive | BODIPY interf inactive
CCn1c(C2CCN(S(=O)(=O)c3ccc(OC)cc3)CC2)n[nH]c1=S	HGIII-sPLA2 inh 21 | hGIII sPLA2 conf inactive | BODIPY interf inactive
C[C@H](CO)N1C[C@H](C)[C@H](CN(C)C(=O)C2CCCCC2)OCCCC[C@H](C)Oc2ccc(NC(=O)c3ccccc3)cc2C1=O	none (no result: Rin1-Abl PPI inh, HGIII-sPLA2 inh, AI-2 QS mod)
Cc1cccc(NNC(=S)Nc2ccccc2)c1	none (no result: AI-2 QS mod, ARNT-TACC3 inh)
COc1ccc(-n2c(-c3ccc(Cl)cc3)c[nH]c2=S)cc1	HGIII-sPLA2 inh 22 | hGIII sPLA2 conf 29 | BODIPY interf inactive
C[C@@H]1CN([C@@H](C)CO)C(=O)Cc2cc(NS(C)(=O)=O)ccc2O[C@@H]1CN(C)Cc1ccc(-c2ccccc2)cc1	none (no result: Rin1-Abl PPI inh, HGIII-sPLA2 inh, AI-2 QS mod)
O=C(NCC[C@@H]1CC[C@@H](NS(=O)(=O)c2cccc(F)c2)[C@@H](CO)O1)Nc1cc(F)ccc1F	none (no result: Rin1-Abl PPI inh, HGIII-sPLA2 inh, AI-2 QS mod)
CN1CCN(CC(O)COc2ccc(OCC(O)CN3CCN(C)CC3)cc2)CC1 (stereo not drawn)	none
C[C@H](NC(=O)C[C@@H]1C[C@H]2c3cc(NS(C)(=O)=O)ccc3O[C@H]2[C@H](CO)O1)c1ccccc1	none (no result: Rin1-Abl PPI inh, HGIII-sPLA2 inh, AI-2 QS mod)
Fc1ccc(-n2c(-c3ccc4c(c3)OCO4)n[nH]c2=S)cc1Cl	HGIII-sPLA2 inh 23 (no result: ARNT-TACC3 inh) | hGIII sPLA2 conf 34 | BODIPY interf inactive | 535nm interf DR inactive
Cc1cc(C)c(O)c(-c2n[nH]c3c2C(c2cccc(O)c2)N(Cc2ccco2)C3=O)c1 (stereo not drawn)	HGIII-sPLA2 inh 24 | hGIII sPLA2 conf inactive | BODIPY interf inactive
CCSC1=NCCN1S(=O)(=O)c1ccc(Cl)cc1	HGIII-sPLA2 inh 22 | hGIII sPLA2 conf inactive | BODIPY interf inactive
O=C(Nc1nc2ccccc2s1)C1CCN(C(=O)c2ccco2)CC1	none
COc1ccc(NC(=S)NC(NC(=O)c2ccccc2Cl)C(Cl)(Cl)Cl)c([N+](=O)[O-])c1 (stereo not drawn)	HGIII-sPLA2 inh 27.7 | hGIII sPLA2 conf 34.6 | BODIPY interf 7.2
C[C@@H]1CN([C@@H](C)CO)C(=O)Cc2cc(NS(C)(=O)=O)ccc2O[C@H]1CN(C)S(=O)(=O)c1ccc(Cl)cc1	none (no result: Rin1-Abl PPI inh, HGIII-sPLA2 inh, AI-2 QS mod)
C[C@@H]1CN([C@H](C)CO)C(=O)c2cc(NS(C)(=O)=O)ccc2O[C@@H](C)CCCCO[C@H]1CN(C)Cc1ccc(C(F)(F)F)cc1	none (no result: Rin1-Abl PPI inh, HGIII-sPLA2 inh, AI-2 QS mod)
O=C(N/N=C/c1ccc(Cl)cc1Cl)c1cccc(N2CCCC2=O)c1	none (no result: ARNT-TACC3 inh)
COc1ccc(C(=O)NNC(=S)NC(=O)c2ccc(F)cc2)cc1Br	none (no result: ARNT-TACC3 inh)
S=c1[nH]nc(COc2ccc(Cl)cc2)n1-c1ccccc1	HGIII-sPLA2 inh 21.3 | hGIII sPLA2 conf 33.7 | BODIPY interf inactive | 535nm interf DR inactive
O=C(CCCn1c(=S)[nH]c2ccccc2c1=O)NC1CCCCC1	none (no result: ARNT-TACC3 inh)
C[C@H]1CN([C@@H](C)CO)C(=O)c2cc(C#Cc3ccc(F)cc3)cnc2O[C@@H]1CN(C)C	none (no result: Rin1-Abl PPI inh, HGIII-sPLA2 inh, AI-2 QS mod)
COc1ccc(Cl)cc1-c1n[nH]c(=S)n1C	HGIII-sPLA2 inh 24 | hGIII sPLA2 conf inactive | BODIPY interf inactive
Cc1ccc(N2CN(Cc3ccco3)CNC2=S)c(C)c1	HGIII-sPLA2 inh 25 | hGIII sPLA2 conf inactive | BODIPY interf inactive
O=C(Nc1csnn1)c1csnn1	HGIII-sPLA2 inh 19.9 | hGIII sPLA2 conf inactive | BODIPY interf inactive
C[C@@H]1CCCCO[C@H](CN(C)S(C)(=O)=O)[C@@H](C)CN([C@H](C)CO)C(=O)c2cc(NC(=O)CCC(F)(F)F)ccc2O1	none (no result: Rin1-Abl PPI inh, HGIII-sPLA2 inh, AI-2 QS mod)
Cc1ccc(C)c(NC(=S)NNC(=O)c2csc(C)c2C)c1	HGIII-sPLA2 inh 20.8 | hGIII sPLA2 conf 37.7 | BODIPY interf inactive | 535nm interf DR inactive
